Laboratory results from the antibiotic and cytotoxicity screens of Wong et al. (2023).
The whole screen tested about 39,000 compounds, of which about 1,500 (3.8%) were called active. The entries come from a sample that favours actives as a whole.

tested on: HSkMC (human skeletal muscle cells); test: cytotoxicity call (relative viability < 0.9); details: 10 µM

| SMILES | cytotoxicity call |
| --- | --- |
| Cc1noc(C)c1NC(=O)N(C)C[C@H]1Oc2ccc(NC(=O)Nc3cccc4ccccc34)cc2C(=O)N([C@@H](C)CO)C[C@H]1C | inactive |
| C[C@H]1CN([C@@H](C)CO)C(=O)c2cccc(NC(=O)c3cnccn3)c2O[C@@H]1CN(C)S(=O)(=O)c1cccs1 | inactive |
| CC(C)NC(=O)Nc1ccc2c(c1)CC(=O)N([C@@H](C)CO)C[C@@H](C)[C@@H](CN(C)C(=O)NC1CCCCC1)O2 | inactive |
| O=c1cc(O)nc[nH]1 | inactive |
| C[C@@H]1CN([C@H](C)CO)C(=O)c2cc(NS(C)(=O)=O)ccc2O[C@@H](C)CCCCO[C@@H]1CN(C)Cc1ccncc1 | inactive |
| C[C@H]1CCCCO[C@H](CN(C)Cc2ccncc2)[C@@H](C)CN([C@@H](C)CO)C(=O)c2cc(NC(=O)c3ccccc3)ccc2O1 | inactive |
| CC(C)(C)OC(=O)N1CC[C@H](c2cn(-c3ccc(C(F)(F)F)cc3)nn2)[C@@H]1C(=O)Nc1cccc2cccnc12 | inactive |
| C=CCC[C@@H](Cc1ccc(F)cc1)C(=O)OC[C@@H](Cc1c[nH]c2ccccc12)NC(=O)[C@H](CC=C)CC(=O)N(CCO)Cc1ccccc1 | active |
| COc1cccc(C#Cc2ccc3c(c2)O[C@@H](CN(C)C(=O)c2ccccn2)[C@H](C)CN([C@H](C)CO)S3(=O)=O)c1 | inactive |
| O=C(C[C@H]1C[C@@H]2c3cc(NC(=O)c4ccc5c(c4)OCO5)ccc3O[C@@H]2[C@@H](CO)O1)NCc1ccc(Oc2ccccc2)cc1 | inactive |
| C[C@@H]1CN([C@H](C)CO)C(=O)Cc2cc(NS(=O)(=O)c3cccs3)ccc2O[C@@H]1CN(C)Cc1ccncc1 | inactive |
| C[C@@H]1CN([C@H](C)CO)C(=O)c2ccccc2-c2ccccc2CO[C@@H]1CN(C)Cc1ccccc1C(F)(F)F | inactive |
| Cc1cc(C(=O)Nc2cccc3c2O[C@H](CN(C)C(=O)Nc2ccc4c(c2)OCO4)[C@@H](C)CN([C@H](C)CO)C3=O)n(C)n1 | inactive |
| COc1ccc(-c2cnc3c(c2)C(=O)N([C@H](C)CO)C[C@H](C)[C@H](CN(C)S(=O)(=O)c2ccc(F)cc2)O3)cc1 | inactive |
| C1CCN2CC3CC(CN4CCCCC34)C2C1.O=S(=O)(O)O (stereo not given) | inactive |
| CN(Cc1ccc(/C=C/C(=O)Nc2ccc(-c3ccccc3)cc2N)cc1)CC12CC3CC(CC(C3)C1)C2 | active |
| Clc1ccc(C(Cn2ccnc2)OCc2c(Cl)cccc2Cl)c(Cl)c1.O=[N+]([O-])O (stereo not given) | inactive |
| CN1C(=O)c2cc(NC(=O)Nc3cccc(C#N)c3)ccc2OC[C@H]2O[C@@H](CC(=O)Nc3ccc4c(c3)CCC4)CC[C@@H]21 | inactive |
| CC(C)NC(=O)N(C)C[C@@H]1OCCCC[C@H](C)Oc2ccc(NC(=O)Nc3ccc(C(F)(F)F)cc3)cc2C(=O)N([C@@H](C)CO)C[C@@H]1C | active |
| O=C(NCCCN1CCOCC1)[C@H]1[C@H](CO)[C@H]2Cn3c(cccc3=O)[C@@H]1N2C(=O)C1CCCCC1 | inactive |
| CCn1nnc2c(=S)nc[nH]c21 | inactive |
| C[C@H]1CCCCO[C@@H](CN(C)Cc2ccc(C(F)(F)F)cc2)[C@@H](C)CN([C@@H](C)CO)C(=O)c2cc(NS(=O)(=O)c3ccc(Cl)cc3)ccc2O1 | inactive |

| SMILES | cytotoxicity call |
| --- | --- |
| CCCC#Cc1ccc2c(c1)O[C@@H](CN(C)Cc1ccc3c(c1)OCO3)[C@H](C)CN([C@H](C)CO)S2(=O)=O | inactive |
| C[C@H](CO)N1C[C@H](C)[C@H](CN(C)S(=O)(=O)c2ccccc2F)Oc2cc(C#Cc3ccccc3)ccc2S1(=O)=O | inactive |
| COC(=O)C1=C(C)NC(C)=C(C(=O)NCCCN2CCC(c3ccccc3)(c3ccccc3)CC2)[C@@H]1c1ccc([N+](=O)[O-])cc1 | inactive |
| C[C@@H]1CN([C@@H](C)CO)C(=O)c2cc(NS(=O)(=O)c3ccc(Cl)cc3)ccc2O[C@@H](C)CCCCO[C@H]1CN(C)Cc1ccc(C(F)(F)F)cc1 | active |
| C[C@@H]1CCCCO[C@H](CN(C)C(=O)c2ccccc2)[C@@H](C)CN([C@@H](C)CO)C(=O)c2cc(NC(=O)Nc3ccc(F)cc3)ccc2O1 | inactive |
| Cc1noc(C)c1NC(=O)N(C)C[C@@H]1OCCCC[C@H](C)Oc2ccc(NS(=O)(=O)c3ccccc3)cc2C(=O)N([C@@H](C)CO)C[C@@H]1C | inactive |
| C[C@@H]1CN([C@H](C)CO)C(=O)c2cccc(NS(=O)(=O)c3cccs3)c2O[C@H]1CN(C)C(=O)Nc1cccc2ccccc12 | active |
| C[C@@H]1CCCCO[C@H](CN(C)C(=O)c2ccncc2)[C@H](C)CN([C@H](C)CO)C(=O)c2cc(NC(=O)C3CCCCC3)ccc2O1 | inactive |
| COc1ccc(S(=O)(=O)Nc2ccc3c(c2)C(=O)N([C@@H](C)CO)C[C@@H](C)[C@H](CN(C)Cc2ccc(Cl)c(Cl)c2)O3)cc1 | inactive |
| COc1ccc(NC(=O)N(C)C[C@H]2OCCCC[C@@H](C)Oc3ccc(NC(=O)C4CCCCC4)cc3C(=O)N([C@@H](C)CO)C[C@H]2C)cc1 | inactive |
| COc1ccc(C#Cc2ccc3c(c2)[C@]2(C(=O)N3)[C@H](C(N)=O)[C@H]3C(=O)O[C@H](c4ccccc4)[C@H](c4ccccc4)N3[C@@H]2c2ccccc2OCCO)cc1 | active |
| C[C@@H]1CCCCO[C@@H](CN(C)CC2CCCCC2)[C@@H](C)CN([C@H](C)CO)C(=O)c2cc(NC(=O)Nc3ccccc3)ccc2O1 | inactive |
| Cn1nnnc1SCC(=O)Nc1ncccn1 | inactive |
| O=C(C[C@@H]1CC=CC[C@@H](NC(=O)OCC2c3ccccc3-c3ccccc32)C(=O)OC[C@H](Cc2ccccc2)NC1=O)N[C@H](CO)Cc1ccccc1 | inactive |
| C[C@H](CO)N1C[C@H](C)[C@H](CN(C)CC2CCCCC2)OCCCC[C@H](C)Oc2ccc(NC(=O)Nc3cccc4ccccc34)cc2C1=O | active |
| C[C@H]1CN([C@@H](C)CO)C(=O)Cc2cc(NC(=O)Cn3cnnn3)ccc2O[C@@H]1CN(C)S(=O)(=O)c1ccc(Cl)cc1 | inactive |
| COc1ccc(NC(=O)N(C)C[C@H]2Oc3ccc(NS(C)(=O)=O)cc3C(=O)N([C@H](C)CO)C[C@H]2C)cc1 | inactive |
| CO[C@@H]1CN(C)C(=O)c2ccc(NS(C)(=O)=O)cc2OC[C@@H](C)N(S(C)(=O)=O)C[C@H]1C | inactive |
| C=CCNC(=O)[C@H]1[C@@H]2C(=O)O[C@@H](c3ccccc3)[C@@H](c3ccccc3)N2[C@@H](c2ccc(O)cc2)[C@]12C(=O)Nc1ccc(C#CC3=CCCCC3)cc12 | inactive |
| C=CCC[C@H](Cc1ccc(F)cc1)C(=O)OC[C@@H](Cc1c[nH]c2ccccc12)NC(=O)[C@H](CC=C)CC(=O)N(CCO)Cc1ccccc1 | active |
| C=CCNC(=O)[C@H]1[C@@H]2C(=O)O[C@@H](c3ccccc3)[C@@H](c3ccccc3)N2[C@@H](c2ccccc2OCCO)[C@]12C(=O)N(C(=O)OCCOC)c1ccc(C#CC3(O)CCCCCC3)cc12 | inactive |
| O=C1[C@H]2C=NN[C@@H]2C(=O)N1Cc1ccccc1 | inactive |

| SMILES | cytotoxicity call |
| --- | --- |
| C[C@@H]1CN([C@H](C)CO)C(=O)c2cc(NC(=O)Nc3cccc4ccccc34)ccc2O[C@@H](C)CCCCO[C@@H]1CN(C)C(=O)C1CCCCC1 | inactive |
| COc1ccc(NC(=O)Nc2cccc3c2O[C@H](CN(C)Cc2ccc(-c4ccccc4)cc2)[C@@H](C)CN([C@H](C)CO)C3=O)cc1 | inactive |
| CO[C@@H]1[C@@H](O)[C@H](O)[C@H](O)[C@H](O)[C@@H]1O | inactive |
| CCC(=O)N1CCN(c2ccc(-n3c(=O)ccc4cnc5ccc(-c6cnc7ccccc7c6)cc5c43)cc2C(F)(F)F)CC1 | active |
| O=C(C[C@@H]1CC[C@H]2[C@@H](COC[C@H](O)CN2C(=O)c2cccnc2)O1)NCc1ccc(-c2ccccc2)cc1 | inactive |
| CN1C(=O)c2cc(NC(=O)c3ccc(C(F)(F)F)cc3)ccc2OC[C@@H]2O[C@H](CC(=O)NC3Cc4ccccc4C3)CC[C@H]21 | inactive |
| C[C@@H]1CN([C@@H](C)CO)C(=O)c2cc(NC(=O)Nc3ccc(F)cc3)ccc2O[C@@H]1CN(C)Cc1ccc(Oc2ccccc2)cc1 | active |
| CN(C)C(=O)c1ccc(-c2cccc(-c3nc(C(=O)NCc4ccccc4)cc4c3[C@@H](CCO)N([S@](=O)C(C)(C)C)C4)c2)cc1 | inactive |
| COc1ccc(COC[C@]23NC(=S)N(C(=O)c4ccccc4)[C@H](c4ccccc4O2)[C@H]3CO[Si](C)(C)C(C)(C)C)cc1 | inactive |
| C[C@H]1CN([C@@H](C)CO)C(=O)c2cc(NC(=O)CCCN(C)C)ccc2O[C@H]1CN(C)Cc1ccc2c(c1)OCO2 | inactive |
| COc1ccc(S(=O)(=O)Nc2ccc3c(c2)C(=O)N([C@H](C)CO)C[C@H](C)[C@@H](CN(C)Cc2ccc(Oc4ccccc4)cc2)O3)cc1 | active |
| C[C@@H]1CN([C@@H](C)CO)C(=O)c2c(c3ccccc3n2C)-c2ccccc2CO[C@@H]1CN(C)Cc1ccc(C(=O)O)cc1 | inactive |
| O=C(O)CCCCN(CCc1ccccc1OCc1ccc(CCc2ccccc2)cc1)Cc1ccc(C(=O)O)cc1 | inactive |
| COc1ccc(S(=O)(=O)Nc2ccc3c(c2)CC(=O)N([C@@H](C)CO)C[C@H](C)[C@@H](CN(C)Cc2ccc(-c4ccccc4)cc2)O3)cc1 | inactive |
| CN(C)c1ncnc2c1ncn2[C@H]1O[C@@H](CO)[C@@H](N)[C@@H]1O | inactive |
| COC(=O)[C@@H]1OC(=O)[C@H]2O[C@@]23[C@]2(C)[C@@H](O)C[C@H]4C(C)(C)[C@H](OC(C)=O)C[C@H](OC(C)=O)[C@]4(C)[C@@H]2CC[C@@]13C | inactive |
| C[C@@H]1O[C@@H](O[C@H]2[C@H](O[C@H]3[C@H](O)[C@@H](C(=O)O)O[C@@H](O[C@H]4CC[C@]5(C)[C@H]6CC[C@]78OC[C@@]9(CCC(C)(C)C[C@@H]97)[C@H](O)C[C@@]8(C)[C@]6(C)CC[C@H]5C4(C)C)[C@@H]3OC3O[C@H](CO)[C@@H](O)[C@H](O)[C@H]3O)O[C@H](CO)[C@H](O)[C@@H]2O)[C@H](O)[C@H](O)[C@H]1O (stereo not given in full) | active |
| COc1ccccc1CNC(=O)C[C@@H]1C[C@@H]2c3cc(NC(=O)c4ccc5c(c4)OCO5)ccc3O[C@@H]2[C@@H](CO)O1 | inactive |
| C[C@@H]1CN([C@@H](C)CO)C(=O)c2cc(NC(=O)Cc3ccccc3)ccc2O[C@H]1CN(C)S(=O)(=O)c1cccs1 | inactive |
| COc1ccc(NC(=O)N(C)C[C@H]2OCCCC[C@@H](C)Oc3ccc(NC(=O)c4ccccc4)cc3C(=O)N([C@H](C)CO)C[C@@H]2C)cc1 | inactive |
| CCCc1cc(-c2nc(-c3ccc(C)cc3)cs2)ccn1 | inactive |
